# Data from PubChem BioAssay AID763 (NMMLSC, 2007).
# Values without a mark were called inactive. No rule for the calls is given here.
# Target: fMet-Leu-Phe receptor (Homo sapiens) (UniProt P21462)
# Assay: FPR1 fluorescent ligand binding inhibitors, SAR follow-up, selectivity assay for FPRL1 ligand SAR project, cell-based, single concentration (AID 763)
# Conditions: FPR1-expressing cells, active compounds read high; at 5.4 µM unless noted
# fMet-Leu-Phe receptor (Homo sapiens), sequence (P21462 whole entry, looked up): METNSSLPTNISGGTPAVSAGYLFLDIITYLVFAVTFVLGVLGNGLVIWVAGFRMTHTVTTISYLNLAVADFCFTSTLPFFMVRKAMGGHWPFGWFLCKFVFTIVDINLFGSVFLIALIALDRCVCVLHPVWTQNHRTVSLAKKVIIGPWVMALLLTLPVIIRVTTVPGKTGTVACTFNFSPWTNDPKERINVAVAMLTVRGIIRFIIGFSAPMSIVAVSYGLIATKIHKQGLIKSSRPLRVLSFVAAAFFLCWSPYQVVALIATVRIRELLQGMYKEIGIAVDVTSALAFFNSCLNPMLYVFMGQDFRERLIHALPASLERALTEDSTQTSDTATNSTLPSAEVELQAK
row,SMILES,inhibition
1,COc1cccc(-c2cc(C(F)(F)F)nc(N3CCN(C)CC3)n2)c1,1.9% [at 6.3 µM]
2,COc1ccc(CC(=O)Nc2cc(-c3cn4cccnc4n3)ccc2OC)cc1,-1.7% [at 5.7 µM]
3,COc1ccccc1-c1cc(C(F)(F)F)nc(N2CCN(Cc3ccccc3)CC2)n1,1.1% [at 5.2 µM]
4,CCOC(=O)N1CCN(c2nc(-c3ccccc3Cl)c3cc(Br)ccc3n2)CC1,1.8% [at 4.7 µM]
5,FC(F)(F)c1cc(-c2ccco2)nc(N2CCN(C(c3ccccc3)c3ccccc3)CC2)n1,0.5% [at 4.8 µM]
6,O=C(c1ccccc1)N1CCN(c2nc(-c3ccccc3)c3cc([N+](=O)[O-])ccc3n2)CC1,-6% [at 5.1 µM]
7,FC(F)(F)c1cc(-c2ccc(Cl)cc2)nc(N2CCN(C(c3ccccc3)c3ccccc3)CC2)n1,2.8% [at 4.4 µM]
